# Source: the supplement of paper PMC4022240
# ± gives the standard deviation.
# T1: HaloTag-ATRX ADD domain (163-292)
# T1 chain: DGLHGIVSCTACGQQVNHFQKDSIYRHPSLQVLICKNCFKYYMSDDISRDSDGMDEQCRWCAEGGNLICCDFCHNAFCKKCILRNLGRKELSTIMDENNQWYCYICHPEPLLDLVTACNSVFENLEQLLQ
# B1: H3 5-17 Q T A Rme2s Kac S T G G K A P R (peptide)
# chain: QTARKSTGGKAPR
# B2: H3 5-17 Q T A Rme2s K S T G G K A P R (peptide)
# chain: QTARKSTGGKAPR
# B3: H3 5-17 Q T A Rme2a Kac S T G G K A P R (peptide)
# chain: QTARKSTGGKAPR
# B4: H3 5-17 Q T A Rme K Sph T G G K A P R (peptide)
# chain: QTARKSTGGKAPR
# B5: H3 5-17 Q T A Rme Kme3 S T G G K A P R (peptide)
# chain: QTARKSTGGKAPR
# B6: H3 5-17 Q T A Rme2a K S Tph G G K A P R (peptide)
# chain: QTARKSTGGKAPR
# B7: H3 5-17 Q T A Rme2a K S T G G K A P R (peptide)
# chain: QTARKSTGGKAPR
# B8: H3 5-17 Q T A Rme2a Kme2 S T G G K A P R (peptide)
# chain: QTARKSTGGKAPR
# B9: H3 5-17 Q T A Rme2s Kme2 S T G G K A P R (peptide)
# chain: QTARKSTGGKAPR
# B10: H3 5-17 Q T A R K Sph T G G Kme2 A P R (peptide)
# chain: QTARKSTGGKAPR
# Tests used:
# Assay in all cases: peptide microarray binding signal (635 nm), min-max normalized on array (fraction of array maximum); higher = stronger binding
# Conditions in all cases: peptide region: H3 5-17
# [1] = molecular target: T1, HaloTag-ATRX ADD domain (163-292)
# Procedure, shortened: (§1)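 Binding signal is the mean intensity of triplicate spots, min-max scaled within each library. Histone 13-mer peptide–cellulose conjugates were spotted in triplicate on nitrocellulose with a Cy3 tracer and blocked overnight at 4°C. Probing lasted 1 h at 4°C, either with biotin-labelled HaloTag reader fusions (10 nM to 1 μM) and streptavidin-Alexa Fluor 647 or with rabbit histone antibodies (1:10,000 to 1:2,000) and anti-rabbit Alexa 647. An Axon GenePix 4000B read signal at 635 nm and misprints at 532 nm.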
# [2] = molecular target: HaloTag-ING2 PHD (mouse Ing2 200-280)
# Procedure, shortened: as §1
# [3] = molecular target: anti-H3K4me3 antibody ab8580
# Procedure, shortened: as §1
# [4] = molecular target: anti-H3K9me3 antibody ab8898
# Procedure, shortened: as §1
# [5] = peptide modifications: H3R8me2s H3K9ac, binder concentration: 1:2,000 dilution
# [6] = peptide modifications: H3R8me2s H3K9ac, binder concentration: 1:10,000 dilution
# [7] = peptide modifications: H3R8me2s, binder concentration: 1:2,000 dilution
# [8] = peptide modifications: H3R8me2s, binder concentration: 1:10,000 dilution
# [9] = peptide modifications: H3R8me2a H3K9ac, binder concentration: 1:2,000 dilution
# [10] = peptide modifications: H3R8me2a H3K9ac, binder concentration: 1:10,000 dilution
# [11] = peptide modifications: H3R8me1 H3S10ph, binder concentration: 1:2,000 dilution
# [12] = peptide modifications: H3R8me1 H3S10ph, binder concentration: 1:10,000 dilution
# [13] = peptide modifications: H3R8me1 H3K9me3, binder concentration: 1:2,000 dilution
# [14] = peptide modifications: H3R8me1 H3K9me3, binder concentration: 1:10,000 dilution
# [15] = peptide modifications: H3R8me2a H3T11ph, binder concentration: 1:2,000 dilution
# [16] = peptide modifications: H3R8me2a H3T11ph, binder concentration: 1:10,000 dilution
# [17] = peptide modifications: H3R8me2a, binder concentration: 1:2,000 dilution
# [18] = peptide modifications: H3R8me2a, binder concentration: 1:10,000 dilution
# [19] = peptide modifications: H3R8me2a H3K9me2, binder concentration: 1:2,000 dilution
# [20] = peptide modifications: H3R8me2a H3K9me2, binder concentration: 1:10,000 dilution
# [21] = peptide modifications: H3R8me2s H3K9me2, binder concentration: 1:2,000 dilution
# [22] = peptide modifications: H3R8me2s H3K9me2, binder concentration: 1:10,000 dilution
# [23] = peptide modifications: H3S10ph H3K14me2, binder concentration: 1:2,000 dilution
# [24] = peptide modifications: H3S10ph H3K14me2, binder concentration: 1:10,000 dilution
binder,measurement,setting,value
B1,peptide microarray binding signal,"[1]; peptide modifications: H3R8me2s H3K9ac, binder concentration: 50 nM",0.0102 ± 0.00014
same,peptide microarray binding signal,"[1]; peptide modifications: H3R8me2s H3K9ac, binder concentration: 500 nM",0.0189 ± 0.00053
same,peptide microarray binding signal,"[2]; peptide modifications: H3R8me2s H3K9ac, binder concentration: 10 nM",0.0344 ± 0.0018
same,peptide microarray binding signal,"[2]; peptide modifications: H3R8me2s H3K9ac, binder concentration: 100 nM",0.064 ± 0.0047
same,peptide microarray binding signal,[3]; [5],0.0111 ± 0.0022
same,peptide microarray binding signal,[3]; [6],0.0146 ± 0.00068
same,peptide microarray binding signal,[4]; [5],0.011 ± 0.00081
same,peptide microarray binding signal,[4]; [6],0.00899 ± 0.0016
B2,peptide microarray binding signal,"[1]; peptide modifications: H3R8me2s, binder concentration: 50 nM",0.00245 ± 0.00023
same,peptide microarray binding signal,"[1]; peptide modifications: H3R8me2s, binder concentration: 500 nM",0.00352 ± 0.00033
same,peptide microarray binding signal,"[2]; peptide modifications: H3R8me2s, binder concentration: 10 nM",0.00412 ± 0.00015
same,peptide microarray binding signal,"[2]; peptide modifications: H3R8me2s, binder concentration: 100 nM",0.00184 ± 6.7e-05
same,peptide microarray binding signal,[3]; [7],0.0129 ± 0.0069
same,peptide microarray binding signal,[3]; [8],0.0128 ± 0.0042
same,peptide microarray binding signal,[4]; [7],0.00237 ± 0.00021
same,peptide microarray binding signal,[4]; [8],0.00415 ± 0.00028
B3,peptide microarray binding signal,"[1]; peptide modifications: H3R8me2a H3K9ac, binder concentration: 50 nM",0.00423 ± 6.5e-05
same,peptide microarray binding signal,"[1]; peptide modifications: H3R8me2a H3K9ac, binder concentration: 500 nM",0.003 ± 4.1e-05
same,peptide microarray binding signal,"[2]; peptide modifications: H3R8me2a H3K9ac, binder concentration: 10 nM",0.00651
same,peptide microarray binding signal,"[2]; peptide modifications: H3R8me2a H3K9ac, binder concentration: 100 nM",0.00765 ± 0.00019
same,peptide microarray binding signal,[3]; [9],0.00208 ± 6e-05
same,peptide microarray binding signal,[3]; [10],0.00217 ± 5.2e-05
same,peptide microarray binding signal,[4]; [9],0.00403 ± 0.00054
same,peptide microarray binding signal,[4]; [10],0.00427 ± 9.8e-05
B4,peptide microarray binding signal,"[1]; peptide modifications: H3R8me1 H3S10ph, binder concentration: 50 nM",0.0079 ± 0.00028
same,peptide microarray binding signal,"[1]; peptide modifications: H3R8me1 H3S10ph, binder concentration: 500 nM",0.0149 ± 0.003
same,peptide microarray binding signal,"[2]; peptide modifications: H3R8me1 H3S10ph, binder concentration: 10 nM",0.0175 ± 0.0014
same,peptide microarray binding signal,"[2]; peptide modifications: H3R8me1 H3S10ph, binder concentration: 100 nM",0.0298 ± 0.002
same,peptide microarray binding signal,[3]; [11],0.00208 ± 0.00022
same,peptide microarray binding signal,[3]; [12],0.00217 ± 0.00011
same,peptide microarray binding signal,[4]; [11],0.00359 ± 0.00056
same,peptide microarray binding signal,[4]; [12],0.00306
B5,peptide microarray binding signal,"[1]; peptide modifications: H3R8me1 H3K9me3, binder concentration: 50 nM",0.00652 ± 0.00076
same,peptide microarray binding signal,"[1]; peptide modifications: H3R8me1 H3K9me3, binder concentration: 500 nM",0.0104 ± 0.0013
same,peptide microarray binding signal,"[2]; peptide modifications: H3R8me1 H3K9me3, binder concentration: 10 nM",0.0116 ± 0.00032
same,peptide microarray binding signal,"[2]; peptide modifications: H3R8me1 H3K9me3, binder concentration: 100 nM",0.0168 ± 0.002
same,peptide microarray binding signal,[3]; [13],0.0438 ± 0.013
same,peptide microarray binding signal,[3]; [14],0.0394 ± 0.0046
same,peptide microarray binding signal,[4]; [13],0.185 ± 0.023
same,peptide microarray binding signal,[4]; [14],0.243 ± 0.0063
B6,peptide microarray binding signal,"[1]; peptide modifications: H3R8me2a H3T11ph, binder concentration: 50 nM",0.00567 ± 0.00028
same,peptide microarray binding signal,"[1]; peptide modifications: H3R8me2a H3T11ph, binder concentration: 500 nM",0.008 ± 0.00083
same,peptide microarray binding signal,"[2]; peptide modifications: H3R8me2a H3T11ph, binder concentration: 10 nM",0.0111 ± 0.00069
same,peptide microarray binding signal,"[2]; peptide modifications: H3R8me2a H3T11ph, binder concentration: 100 nM",0.0171 ± 0.0015
same,peptide microarray binding signal,[3]; [15],0.00181 ± 0.00016
same,peptide microarray binding signal,[3]; [16],0.00257 ± 6e-05
same,peptide microarray binding signal,[4]; [15],0.0287 ± 0.023
same,peptide microarray binding signal,[4]; [16],0.00409 ± 0.0015
B7,peptide microarray binding signal,"[1]; peptide modifications: H3R8me2a, binder concentration: 50 nM",0.00386 ± 0.00017
same,peptide microarray binding signal,"[1]; peptide modifications: H3R8me2a, binder concentration: 500 nM",0.00367 ± 0.00047
same,peptide microarray binding signal,"[2]; peptide modifications: H3R8me2a, binder concentration: 10 nM",0.00346
same,peptide microarray binding signal,"[2]; peptide modifications: H3R8me2a, binder concentration: 100 nM",0.0034 ± 0.00021
same,peptide microarray binding signal,[3]; [17],0.0114 ± 0.0019
same,peptide microarray binding signal,[3]; [18],0.00793 ± 0.00067
same,peptide microarray binding signal,[4]; [17],0.00296 ± 0.00055
same,peptide microarray binding signal,[4]; [18],0.00565 ± 0.0013
B8,peptide microarray binding signal,"[1]; peptide modifications: H3R8me2a H3K9me2, binder concentration: 50 nM",0.007555 ± 2.4e-05
same,peptide microarray binding signal,"[1]; peptide modifications: H3R8me2a H3K9me2, binder concentration: 500 nM",0.0185 ± 0.0016
same,peptide microarray binding signal,"[2]; peptide modifications: H3R8me2a H3K9me2, binder concentration: 10 nM",0.0456 ± 0.0053
same,peptide microarray binding signal,"[2]; peptide modifications: H3R8me2a H3K9me2, binder concentration: 100 nM",0.0526 ± 0.0031
same,peptide microarray binding signal,[3]; [19],0.032 ± 0.0036
same,peptide microarray binding signal,[3]; [20],0.0252 ± 0.0039
same,peptide microarray binding signal,[4]; [19],0.185 ± 0.023
same,peptide microarray binding signal,[4]; [20],0.104 ± 0.0059
B9,peptide microarray binding signal,"[1]; peptide modifications: H3R8me2s H3K9me2, binder concentration: 50 nM",0.00545 ± 0.0001
same,peptide microarray binding signal,"[1]; peptide modifications: H3R8me2s H3K9me2, binder concentration: 500 nM",0.00886 ± 0.00071
same,peptide microarray binding signal,"[2]; peptide modifications: H3R8me2s H3K9me2, binder concentration: 10 nM",0.0168 ± 0.00063
same,peptide microarray binding signal,"[2]; peptide modifications: H3R8me2s H3K9me2, binder concentration: 100 nM",0.0228 ± 0.0012
same,peptide microarray binding signal,[3]; [21],0.0112 ± 0.0011
same,peptide microarray binding signal,[3]; [22],0.0122 ± 0.002
same,peptide microarray binding signal,[4]; [21],0.0214 ± 0.0029
same,peptide microarray binding signal,[4]; [22],0.0131 ± 0.00022
B10,peptide microarray binding signal,"[1]; peptide modifications: H3S10ph H3K14me2, binder concentration: 50 nM",0.0068 ± 0.00015
same,peptide microarray binding signal,"[1]; peptide modifications: H3S10ph H3K14me2, binder concentration: 500 nM",0.015 ± 0.00086
same,peptide microarray binding signal,"[2]; peptide modifications: H3S10ph H3K14me2, binder concentration: 10 nM",0.00597 ± 0.00047
same,peptide microarray binding signal,"[2]; peptide modifications: H3S10ph H3K14me2, binder concentration: 100 nM",0.0125 ± 0.0027
same,peptide microarray binding signal,[3]; [23],0.00874 ± 0.00064
same,peptide microarray binding signal,[3]; [24],0.0077 ± 0.0015
same,peptide microarray binding signal,[4]; [23],0.00565 ± 0.00062
same,peptide microarray binding signal,[4]; [24],0.00294 ± 0.00015
